# According to PubChem BioAssay (NCI):
# Compounds without any hit were thinned out: in the full panel of roughly 83,000, 20% have a hit.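 Single-dose data. Exposure time 48 hours. Values below 10 considered active.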 Calls of active or inactive are those of the source.
# System: HL-60(TB) leukemia
# Assay: NCI-60 one-dose screen, 48 h (100 = growth as untreated, 0 = no growth, -100 = all killed)
# Settings: 10 µM unless noted
row,Structure (SMILES),growth
1,CC1(C)CC[C@]2(C(=O)Nc3ccc(F)cc3)CC[C@]3(C)C(=CCC4[C@@]5(C)C[C@@H](O)[C@H](O)[C@@](C)(CO)C5CC[C@]43C)C2C1 (stereo not given in full),-11.7% (active)
2,COc1ccc([C@H](C)Nc2nc(Cl)nc3ccccc23)cc1,7.64% (active)
3,Brc1ccc(-c2n(Cc3ccc4ccccc4c3)c(-c3ccccc3)c(-c3ccccc3)[n+]2Cc2ccc3ccccc3c2)cc1,-5.57% (active)
4,CC(C)(C)Nc1nc2cc(Cl)c(Cl)cc2nc1S(C)(=O)=O,36.8% (inactive)
5,Clc1ccc(CNc2nc(SCCN3CCOCC3)nc3c2cnn3CC(Cl)c2ccc(Br)cc2)cc1 (stereo not given),-9.78% (active)
6,O=C(Cn1nc(-c2ccccc2)ccc1=O)NNC(=S)NC1CCCCC1,94.8% (inactive)
7,C[C@H](NC(=O)c1ccc2c(-c3ccc(C(F)(F)F)cc3)cccc2c1)c1ccccn1,23% (inactive)
8,CC1=C(C(=O)OCc2ccccc2)C(c2c(O)cc(O)cc2O)n2c(nc3ccccc32)N1 (stereo not given),27.2% (inactive)
9,CCOP(=O)(OCC)O[C@H]1CCC(=O)[C@@H]2[C@H]1[C@H]1C[C@@H]3[C@@]4(C)CCCC(C)(C(=O)OC)[C@@H]4CC[C@@]23C=C1C(C)C (stereo not given in full),36.4% (inactive)
10,Cc1ccccc1Nc1nnc(-c2c[nH]c3ccccc23)o1,-23.7% (active)
11,CC(=O)Nc1ccc(C(=O)NC(=S)Nc2ccc(S(N)(=O)=O)cc2)cc1,95.5% (inactive)
12,Cn1cc(-c2cc(N)n3nc(-c4c[nH]c5ccc(Cl)cc45)cc3n2)c2cc(Br)cnc21,-60.4% (active)
13,CC(=O)/C=C/c1cccc2c1C(=O)NC(C)(c1cc3cc(Br)ccc3oc1=O)N2 (stereo not given),-29.3% (active)
14,CCN1CCN(Cc2ccc(C(=O)Nc3cccc(-c4cn(-c5ccc6oc(=O)ccc6c5)nn4)c3)cc2C(F)(F)F)CC1,27.7% (inactive)
15,COc1ccc(C2=NN(C(C)=O)C(c3ccc(OCc4ccc(Cl)cc4)c(OC)c3)C2)cc1OC (stereo not given),34.6% (inactive)
16,Cc1ccc(C2CC(c3ccc(NC(=S)Nc4ccccc4)cc3)=NN2c2ccc(S(N)(=O)=O)cc2)cc1 (stereo not given),8.89% (active)
17,C=CC[n+]1cccc2c3ccccc3ccc21,57.2% (inactive)
18,COc1cccc(COc2ccc(/C=C3\Oc4cc(O)ccc4C3=O)cc2)c1,79.5% (inactive)
19,CC1(c2ccccc2)NC(=O)N(CC(=O)Nc2ccc(C(=O)/C=C/C=C/c3ccccc3)cc2)C1=O (stereo not given),36.8% (inactive)
20,COc1c(F)ccc(C(=O)Nc2ccc3nc(NC(=O)C4CCCN(S(=O)(=O)c5cccc(Br)c5)C4)sc3c2)c1F (stereo not given),80.6% (inactive)

row,Structure (SMILES),growth
1,N#Cc1ccc(-c2nn(-c3ccc(C(=O)O)cc3)cc2CNc2cccc(Br)c2)cc1,47% (inactive)
2,COC(=O)c1cccc(Oc2ccc(NC(=O)Nc3cc(C(F)(F)F)ccc3F)cc2)c1,78% (inactive)
3,COc1ccc2[nH]cc(-c3cc4nc(-c5cn(C)c6ncc(Br)cc56)cc(N)n4n3)c2c1,-61.2% (active)
4,CN1CCN(CCS(=O)(=O)Nc2cc(-c3ccc4ncnc(Nc5ccc(F)c(Cl)c5)c4c3)cnc2Cl)CC1,19.2% (inactive)
5,COc1ccc(-c2cc(-c3cc(OC)c(OC)c(OC)c3)[nH]c(=O)c2C#N)cc1,102% (inactive)
6,NS(=O)(=O)c1ccc(CCNC(=O)CSc2ccc(-c3ccc(Br)cc3)nn2)cc1,55.4% (inactive)
7,CCCSc1nc(NCCc2c[nH]c3ccccc23)c(C#N)c(-c2ccccc2)n1,70.4% (inactive)
8,CCCCNC(=S)Nc1ccc(OCc2nc3ccccc3[nH]2)cc1,31.7% (inactive)
9,CCOC(=O)C1NN(c2ccc(S(N)(=O)=O)cc2)c2nc3nc(-c4cccs4)cc(-c4cccs4)c3c(=O)n21 (stereo not given),96.2% (inactive)
10,CN(C)c1nc(NCCNS(=O)(=O)c2ccc(C3=Nc4c(N)nc(N)nc4NC(c4ccc(Cl)cc4)C3)cc2)nc(Nc2ccc(F)cc2)n1 (stereo not given),-13.8% (active)
11,N#C/C(=C/c1ccc([N+](=O)[O-])cc1)c1nnc(NC(=O)c2ccc(-n3c(=O)[nH]c4ccccc4c3=O)cc2)s1,99.3% (inactive)
12,Cc1noc2c(Cc3ccc([N+](=O)[O-])cc3)nn(CC(=O)N/N=C/c3ccc(Br)cc3)c(=O)c12,95.4% (inactive)
13,COc1nccnc1NS(=O)(=O)c1ccc(NC2=C(Cl)C(=O)c3nc(C)ccc3C2=O)cc1,100% (inactive)
14,CCCCc1c(Nn2cnnn2)no[n+]1[O-],37.9% (inactive)
15,CC1(C)CC[C@]2(C(=O)O)CC[C@]3(C)C(=CCC4[C@@]5(C)C[C@@H](O)[C@@H]6OC(c7ccccc7F)OC[C@@]6(C)C5CC[C@]43C)C2C1 (stereo not given in full),2.91% (active)
16,CC(=O)Nc1ccc(-c2nc3cc(-c4ccc(O)cc4)ccc3n2C)cc1,26% (inactive)
17,FC(F)(F)c1cc2c(Cl)ncnc2n1CCN1CCCCC1,-13.5% (active)
18,O=C(CNc1nc(-c2ccccc2)cs1)Nc1ccc(Cl)cc1[N+](=O)[O-],-15.1% (active)
19,Cc1c(C(=O)NNC(=O)c2ccc(Cl)cc2)nnn1-c1ccc(Cl)cc1,100% (inactive)
20,CS(=O)(=O)Nc1cncc(-c2ccc3ncnc(NCc4ccccc4)c3c2)c1,54.6% (inactive)
